These results are taken from PubChem BioAssay (NCATS).

Results filed as inconclusive are left out. Unmarked numbers belong to inactive results. Activity calls are given as the source filed them. Calls come from the whole dose curve; as a rule, active = well fitted inhibition curve with a large enough effect; inconclusive = small, poorly fitted or top-dose-only effect; inactive = flat fitted curve, though single readings scatter. *1 amine or outer side, *2 acyl side, *3 side chain or, on linkers, in order; H or OH if unused. Where a SMILES comes first, the peptide text is derived from it. Bridges are numbered along the chain shown (N, C = ends). [ ]: non-standard residue; d: D form. The star is where a group is joined. ξ: configuration not given here. X10 = NC1=NCCC(C(N[*:1])C(=O)[*:2])N1; ΔAla(3-NHCONH2) = NC(=O)NC=C(N)C(=O)O; ξβ3hOrn = NCCCC(N)CC(=O)*; Dap = NC[CH](N)C(=O)O

The target in assay [1] is Glutathione peroxidase 1 (Homo sapiens) (UniProt P07203). In words: Primary qHTS Assay for Inhibitors of Recombinant Selenoprotein Glutathione Peroxidase 1 (GPX1) (AID 1845191). The gist of the method:
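GR-coupled readout: NADPH consumption tracked by fluorescence, ex 340/em 450 nm, at t=0 and after 15 min at RT. Final mix 10 nM GPX1, 1 mM GSH, 0.5 mM CHP, 0.5 mM NADPH, 100 nM GR, 0.01% BSA, following 30 min enzyme–compound preincubation.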
In general terms: Quantitative high-throughput screening tests each substance at several concentrations.

The target in assay [2] is Phospholipid hydroperoxide glutathione peroxidase GPX4 (Homo sapiens) (UniProt P36969). Briefly: Primary qHTS Assay for Inhibitors of Recombinant Selenoprotein Glutathione Peroxidase 4 (GPX4) (AID 1845192). For activity change, negative = inhibition: series mostly up to about 50 µM. The gist of the method:
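Steps: GPX4 plus compound, 30 min RT; add GR/GSH/NADPH master mix; start with cumene hydroperoxide; read 340/450 nm fluorescence at 0 and 15 min. Finals were 200 nM GPX4, 1 mM GSH, 0.5 mM CHP, 0.5 mM NADPH, 100 nM GR.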
% is set by controls: 0 for no effect and ±100 for the full control effect.
Note: nearly all actives have a fitted effect of over 65% in size.

Sequence of Glutathione peroxidase 1 (Homo sapiens) (P07203 whole entry, looked up): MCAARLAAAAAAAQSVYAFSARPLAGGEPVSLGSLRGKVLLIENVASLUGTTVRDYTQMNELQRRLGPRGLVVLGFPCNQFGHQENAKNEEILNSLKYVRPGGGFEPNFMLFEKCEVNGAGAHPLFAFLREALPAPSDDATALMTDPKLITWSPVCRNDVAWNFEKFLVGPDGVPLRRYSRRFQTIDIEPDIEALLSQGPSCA
Sequence of Phospholipid hydroperoxide glutathione peroxidase GPX4 (Homo sapiens) (P36969 whole entry, looked up): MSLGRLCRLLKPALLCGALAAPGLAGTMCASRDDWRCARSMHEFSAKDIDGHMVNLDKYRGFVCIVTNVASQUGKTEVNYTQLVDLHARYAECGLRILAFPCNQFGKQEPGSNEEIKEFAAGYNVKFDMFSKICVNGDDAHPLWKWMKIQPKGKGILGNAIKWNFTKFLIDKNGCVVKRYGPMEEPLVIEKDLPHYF

Turning to `COC(=O)/C=C\C(=O)OC`, the Potency result in assay [1] and in assay [2] was “inactive” throughout.

Consider `N#C/C(=C1/SC[C@@H](c2ccc(Cl)cc2Cl)S1)n1ccnc1`, for which the Potency result in assay [1] and in assay [2] was “inactive” in each case.

On to `CC(C)C(=O)Nc1cccc(C2CN3CCSC3=N2)c1` (stereo not drawn), for which the Potency entry in assay [1] and in assay [2] was “inactive” in each case.

With `CCC(=O)O[C@]1(C(=O)COC)[C@@H](C)C[C@H]2[C@@H]3CCC4=CC(=O)C=C[C@]4(C)C3(F)[C@@H](O)C[C@@]21C` (stereo partly drawn), the Potency entry in assay [1] and in assay [2] was “inactive” throughout.

Turning to `CCC(CN)=C(c1ccccc1)c1ccccc1`, the Potency result in assay [1] and in assay [2] was “inactive” each time.

In the case of `CC(=O)OCC(=O)[C@@]1(O)[C@H](OC(C)=O)C[C@H]2[C@@H]3CCC4=CC(=O)C=C[C@]4(C)[C@@]3(F)[C@@H](O)C[C@@]21C`, the Potency entry in assay [1] and in assay [2] was “inactive” each time.

As to `CCC(C(=O)OCCN1CCOC(c2ccccc2)C1C)c1ccccc1` (stereo not drawn), the Potency entry in assay [1] and in assay [2] was “inactive” in each case.

For the molecule `CCCCC/C=C\C/C=C\CCCCCCCC(=O)NC(C)c1ccccc1` (stereo not drawn), the Potency result in assay [1] and in assay [2] was “inactive” throughout.

On to `CNC[C@H](O)[C@@H](O)[C@H](O)[C@H](O)CO`, for which the Potency entry in assay [1] and in assay [2] was “inactive” each time.

Regarding `CC[C@@H]([C@H](C)O)n1ncn(-c2ccc(N3CCN(c4ccc(OC[C@@H]5CO[C@@](Cn6cncn6)(c6ccc(F)cc6F)C5)cc4)CC3)cc2)c1=O`, the Potency result in assay [1] and in assay [2] was “inactive” each time.

On to `CCCCCCCCCCCCCCCC[n+]1ccccc1`, for which the Potency entry in assay [1] and in assay [2] was “inactive” each time.

As for `CCCCCCCCCCCCCCCCCCNC(=O)OC1CCN(C(=O)OC[C@H](COC(=O)N(Cc2cccc[n+]2CC)C(=O)c2ccccc2OC)OC)CC1`, the Potency entry in assay [1] and in assay [2] was “inactive” each time.

For the molecule `CNC(=O)c1cnn(-c2nc(N)c3ncn([C@@H]4O[C@H](CO)[C@@H](O)[C@H]4O)c3n2)c1`, the Potency entry in assay [1] and in assay [2] was “inactive” in each case.

For `CO[C@@H]1[C@@H](O[C@@H]2O[C@H](C)[C@@H](O[C@H]3C[C@@](C)(O)[C@@H](O)[C@H](C)O3)[C@H](N(C)C)[C@H]2O)[C@@H](CC=O)C[C@@H](C)[C@@H](O[C@@H]2CC[C@H](N(C)C)[C@@H](C)O2)/C=C/C=C/C[C@@H](C)OC(=O)C[C@H]1OC(C)=O`, the Potency entry in assay [1] and in assay [2] was “inactive” in each case.

Regarding `CCOC(=O)[C@H](CCc1ccccc1)N[C@@H](C)C(=O)N(CC(=O)O)C1Cc2ccccc2C1`, the Potency result in assay [1] and in assay [2] was “inactive” throughout.

Regarding `CCCc1ccc(OCC(=O)N2CCN(C(=O)COc3ccc(CCC)cc3OC)CC2)c(OC)c1`, the Potency entry in assay [1] and in assay [2] was “inactive” each time.

As for `Cc1cccc(N(C)C(=S)Oc2ccc3c(c2)C2CCC3C2)c1` (stereo not drawn), the Potency result in assay [1] and in assay [2] was “inactive” throughout.

On to `CCCCCC(=O)O[C@]1(C(C)=O)CC[C@H]2[C@@H]3CCC4=CC(=O)CC[C@]4(C)[C@H]3CC[C@@]21C`, for which the Potency result in assay [1] and in assay [2] was “inactive” in each case.

As to `CC(=O)OCC(=O)[C@@]1(O)CCC2C3CCC4=CC(=O)CC[C@]4(C)C3[C@@H](O)C[C@@]21C` (stereo partly drawn), the Potency result in assay [1] and in assay [2] was “inactive” throughout.

For `CCOC(=O)OCC/C(SC(=O)OCC)=C(\C)N(C=O)Cc1cnc(C)nc1N`, the Potency result in assay [1] and in assay [2] was “inactive” each time.

For the molecule `CCCC(=O)OCOC(=O)C1=C(C)NC(C)=C(C(=O)OC)C1c1cccc(Cl)c1Cl` (stereo not drawn), the Potency result in assay [1] and in assay [2] was “inactive” each time.

As to `CC(C)Cc1ccc(C(C)C(=O)OCc2ccccn2)cc1` (stereo not drawn), the Potency result in assay [1] and in assay [2] was “inactive” throughout.

Take `O=c1[nH]c(=O)n([C@H]2O[C@H](CO)[C@@H](O)[C@@H]2O)cc1/C=C\Br`: the Potency entry in assay [1] and in assay [2] was “inactive” throughout.

Turning to `NCCCC(N)CC(=O)NCC1NC(=O)C(CO)NC(=O)C(N)CNC(=O)C(C2CCN=C(N)N2)NC(=O)C(=CNC(N)=O)NC1=O` (stereo not drawn) (H-[Dap]S[Dap](ξβ3hOrn)[ΔAla(3-NHCONH2)][X10]; lactam 1-C; configuration not given here), the outcome in assay [1] was “inactive [at 0.4 µM]”. The activity change, negative = inhibition in assay [2] is 3.67% [at 0.409 µM].

As to `CC(C)(C)NCC(O)COc1ccccc1OCC1CCCO1` (stereo not drawn), the Potency entry in assay [1] and in assay [2] was “inactive” in each case.

For the molecule `CC(C)=CCC/C(C)=C/CC/C(C)=C/CCC(=O)OC/C=C(\C)CCC=C(C)C`, the Potency entry in assay [1] and in assay [2] was “inactive” throughout.

On to `O=C1NCCN1CCN1CCC(c2cn(-c3ccc(F)cc3)c3ccc(Cl)cc23)CC1`, for which the Potency entry in assay [1] and in assay [2] was “inactive” in each case.

As for `C/C(=N\O)[C@@H](C)NCC(C)(C)CN[C@H](C)/C(C)=N/O`, the Potency entry in assay [1] and in assay [2] was “inactive” throughout.

In the case of `O=C(O)c1ccccc1S`, the Potency result in assay [1] and in assay [2] was “inactive” each time.

`O=C(O)/C=C(\CC(=O)O)C(=O)O`: the Potency result in assay [1] and in assay [2] was “inactive” throughout.

For the molecule `C/C(=C1\CCOC(=O)S1)N(C=O)Cc1cnc(C)nc1N`, the Potency result in assay [1] and in assay [2] was “inactive” throughout.

Regarding `CN(C)CCOC(c1ccccc1)c1ccc(Br)cc1` (stereo not drawn), the Potency result in assay [1] and in assay [2] was “inactive” in each case.

For the molecule `Cc1oc(=O)oc1COC(=O)[C@@H]1N2C(=O)[C@@H](NC(=O)[C@H](N)c3ccccc3)[C@H]2SC1(C)C`, the Potency entry in assay [1] and in assay [2] was “inactive” in each case.

On to `O=C(COCCOCCOCC(=O)Nc1c(I)cc(I)c(C(=O)O)c1I)Nc1c(I)cc(I)c(C(=O)O)c1I`, for which the Potency entry in assay [1] and in assay [2] was “inactive” in each case.

As for `O=C(Nc1ccc(Cl)cc1)Nc1ccc(Cl)c(Cl)c1`, the Potency entry in assay [1] and in assay [2] was “inactive” in each case.

As to `Cc1ccccc1N1CCN(CCc2nnc3n2CCCC3)CC1`, the Potency result in assay [1] and in assay [2] was “inactive” each time.

Take `Cc1cccc(C)c1NC(=O)c1cc(S(N)(=O)=O)c(Cl)cc1O`: the Potency entry in assay [1] and in assay [2] was “inactive” throughout.

As to `CC1(C)S[C@@H]2[C@H](NC(=O)C(c3ccccc3)S(=O)(=O)O)C(=O)N2[C@H]1C(=O)O` (stereo partly drawn), the Potency result in assay [1] and in assay [2] was “inactive” throughout.

As for `Cc1nc(C2CCCCC2)c(-c2ccc(S(N)(=O)=O)c(F)c2)o1`, the Potency result in assay [1] and in assay [2] was “inactive” in each case.
